This passage reports activity change, negative = cytotoxicity and Potency results from PubChem BioAssay (NCATS).

Results filed as inconclusive are left out. A number with no mark means an inactive call. Active and inactive are the calls of the source. The call rests on the fitted dose curve; in most records, active means well fitted cell-killing curve with a large enough effect; inconclusive means small, poorly fitted or top-dose-only effect, or effect the other way; inactive means flat fitted curve, though single readings scatter.

What all share (experiment): Primary qHTS to identify gynecologic anti-cancer compounds using libraries of approved drugs and bioactive compounds (AID 1345084); further: nearly all actives have a fitted effect of over 55% in size
For orientation: qHTS replaces the single test concentration by a dilution series.

One assay has as its system C33A. The conditions noted are these: Gynecologic cancer cell panel viability, ATPlite luminescence, 48 h; series mostly up to 57.5 µM. An outline of the steps: (§1)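 In this quantitative HTS, cell killing is estimated from loss of ATP-dependent luciferase light. Cells see five compound concentrations over a 48 h exposure.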
For orientation: Cellular ATP, detected with luciferase, serves as a proxy for viable cell number.

Another assay deals with CAOV3. The conditions noted are these: Gynecologic cancer cell panel viability, ATPlite luminescence, 48 h; series mostly up to 57.5 µM. Summed up:
as §1

In another assay the test system is CASKI. The following applies: Gynecologic cancer cell panel viability, ATPlite luminescence, 48 h; series mostly up to 57.5 µM. Summed up:
as §1

Another assay has as its system Es-2. The conditions noted are these: Gynecologic cancer cell panel viability, ATPlite luminescence, 48 h; series mostly up to 57.5 µM. Summed up: as §1
In a further assay the test system is HeLa. The conditions noted are these: Gynecologic cancer cell panel viability, ATPlite luminescence, 48 h; series mostly up to 57.5 µM. Summed up: as §1
A further assay relates to Hek293T. The following applies: Gynecologic cancer cell panel viability, ATPlite luminescence, 48 h, control line for the selectivity index; series mostly up to 57.5 µM. An outline of the steps:
as §1

The next assay has as its system JEG-3. The following applies: Gynecologic cancer cell panel viability, ATPlite luminescence, 48 h; series mostly up to 57.5 µM. An outline of the steps:
as §1
On the % scale 0 is the no-effect control and ±100 the full control effect; potency means the concentration at half of the fitted maximal effect.

For `CC(C)NC(=O)N1CC[C@H](N=C2Nc3cc(F)ccc3N(CC(F)F)c3ccc(Cl)cc32)C1`, the activity change, negative = cytotoxicity in the assay on C33A is 7.02% [at 11.6 µM]; in the assay with CAOV3 it was -26.1% [at 11.6 µM]; in the assay with CASKI, -4.9% [at 11.6 µM]; in the assay on Es-2 it was 5.14% [at 11.6 µM]; with HeLa, -4.91% [at 11.6 µM]; in the assay with Hek293T, 1.3% [at 11.6 µM]. Besides, in the assay with JEG-3, the activity change, negative = cytotoxicity is 13.8% [at 11.6 µM].
For the compound `COc1ccc2c(NC(=O)Nc3cccc(C(F)(F)F)n3)ccnc2c1`, the Potency entry in the assay on C33A, in the assay with CAOV3, with CASKI, with Es-2, in the assay with HeLa and with Hek293T was “inactive” each time.
Consider `Cc1ccc(N2CCN(CCC3NC(=O)c4ccccc43)CC2)cc1C` (stereo not given), for which the Potency result with C33A, with CAOV3, with CASKI, in the assay with Es-2, in the assay with HeLa and with Hek293T was “inactive” each time. Also, the Potency result in the assay on JEG-3 was “inactive”.
For `CC(=O)OC1CCC2(C)C(CCC3(C)C2CC=C2C4C(C)C(C)CCC4(C)CCC23C)C1(C)C(=O)O` (stereo not given), the Potency result in the assay on C33A, with CAOV3, in the assay on CASKI, in the assay with Es-2, in the assay on HeLa and in the assay with Hek293T was “inactive” in each case.
Regarding `CC[C@@H]1C[C@]1(NC(=O)[C@@H]1C[C@@H]2CN1C(=O)[C@H](C(C)(C)C)NC(=O)OCC(C)(C)CCCCc1cccc3c1CN(C3)C(=O)O2)C(=O)NS(=O)(=O)C1CC1`, the Potency result in the assay with C33A, in the assay on CAOV3, in the assay with CASKI, in the assay with Es-2, in the assay with HeLa and in the assay with Hek293T was “inactive” throughout.
As for `CN1CCN(S(=O)(=O)c2ccc(-c3cnc(N)c(C(=O)Nc4cccnc4)n3)cc2)CC1`, the Potency result in the assay with C33A, with CAOV3, in the assay with CASKI, with Es-2, in the assay with HeLa and with Hek293T was “inactive” throughout.
On to `C=C1C(=O)O[C@@H]2/C=C(\C)CC/C=C(\C)CC[C@@H]12`, for which the Potency result in the assay on C33A, in the assay on CAOV3, in the assay with CASKI, in the assay on Es-2, with HeLa and in the assay with Hek293T was “inactive” throughout.
For `CN(C)N(C)C(=O)[C@@]1(Cc2ccccc2)CCCN(C(=O)[C@@H](Cc2c[nH]c3ccccc23)NC(=O)C(C)(C)N)C1`, the Potency result in the assay with C33A, with CAOV3, with CASKI, in the assay with Es-2, in the assay on HeLa and with Hek293T was “inactive” each time. Moreover, the Potency result with JEG-3 was “inactive”.
Take `CC1(C)CCC2(C(=O)OC3OC(COC4OC(CO)C(O)C(O)C4O)C(O)C(O)C3O)CCC3(C)C(=CCC4C5(C)CCC(OC6OCC(O)C(O)C6O)C(C)(C)C5CCC43C)C2C1O` (stereo not given): the activity change, negative = cytotoxicity was -1.3% [at 11.6 µM] in the assay with C33A; 1.87% [at 11.6 µM] in the assay with CAOV3; -6.34% [at 11.6 µM] with CASKI; 5.34% [at 11.6 µM] with Es-2; 20.6% [at 11.6 µM] in the assay on HeLa; -15.1% [at 11.6 µM] in the assay on Hek293T. Besides, in the assay with JEG-3, the activity change, negative = cytotoxicity is -7.3% [at 11.6 µM].
As for `O=C(N[C@@H]1CCCc2c1cnn2-c1ccc(F)cc1F)c1ccccn1`, the Potency result in the assay with C33A, in the assay on CAOV3, with CASKI, with Es-2 and in the assay on HeLa was “inactive” throughout.
Take `CC(C)C[C@H](CO)Nc1nc(S[C@@H](C)c2ccccc2)nc2nc(N)sc12`: the Potency result in the assay with C33A, in the assay with CAOV3, with CASKI, in the assay with Es-2, in the assay on HeLa and in the assay with Hek293T was “inactive” each time.
On to `COc1ccc2nc(-c3cc(OC)c(OC)c(OC)c3)cc(C(=O)NCC(=O)Nc3ccc(C(C)=O)cc3)c2c1`, for which the Potency entry in the assay on C33A, in the assay with CAOV3, with CASKI, with Es-2, in the assay with HeLa and in the assay on Hek293T was “inactive” each time.
As for `COc1ccncc1C(=O)NC(=O)Nc1ccc(-c2ccccc2)c(C(F)(F)F)c1`, the Potency entry with C33A, in the assay on CAOV3, in the assay on CASKI, with Es-2, with HeLa and in the assay with Hek293T was “inactive” in each case. The Potency entry in the assay on JEG-3 was “inactive”.
`O=C1Nc2ccccc2-c2nc3ccccc3c(=O)n2-c2c(O)cccc21`: the Potency result in the assay on C33A, with CAOV3, in the assay on CASKI, in the assay on Es-2, in the assay on HeLa and in the assay with Hek293T was “inactive” throughout. For the same compound, the Potency result in the assay on JEG-3 was “inactive”.
Turning to `COc1ccccc1N1CCN(CC[C@@](C)(C(=O)C2CCCCC2)c2ccccc2)CC1`, the Potency result in the assay with C33A, in the assay on CAOV3, with CASKI, in the assay with Es-2, in the assay on HeLa and in the assay on Hek293T was “inactive” throughout. Besides, the Potency result in the assay on JEG-3 was “inactive”.
In the case of `COC(=O)C[C@H]1C(C)(C)[C@H](OC(=O)c2ccccc2)C2CC3=C4CC(=O)O[C@@H](c5ccoc5)[C@]4(C)CCC3[C@@]1(C)C2=O` (stereo not given in full), the Potency result with C33A, in the assay on CAOV3, in the assay on CASKI, in the assay on Es-2, in the assay on HeLa and with Hek293T was “inactive” each time. In addition, the Potency entry in the assay on JEG-3 is “inactive”.
Regarding `Cc1cc2c(N3CCCC3)nc(N3CCCC3)nc2n1C`, the Potency result in the assay with C33A, in the assay with CAOV3, in the assay on CASKI, with Es-2, with HeLa and with Hek293T was “inactive” in each case. Also, in the assay on JEG-3, the Potency result was “inactive”.
For `COc1c(F)cccc1C(=O)N1C[C@@H](C)CC[C@H]1CNc1ccc(Br)cn1`, the Potency entry in the assay on C33A, in the assay with CAOV3, in the assay on CASKI, with Es-2, in the assay on HeLa and in the assay on Hek293T was “inactive” throughout. For the same compound, in the assay on JEG-3, the Potency result was “inactive”.
`COc1cc(C(=O)NC(=S)Nc2cccc(NC(=O)c3ccccc3)c2)cc(OC)c1OC`: the Potency result in the assay on C33A, in the assay with CAOV3, in the assay with CASKI, in the assay on Es-2, with HeLa and in the assay on Hek293T was “inactive” throughout. Moreover, in the assay with JEG-3, the Potency entry is “inactive”.
For the compound `Cc1ccnc(NC(=O)C(C)c2cccc(C(=O)c3ccccc3)c2)c1` (stereo not given), the Potency result in the assay on C33A, in the assay on CAOV3, with CASKI, in the assay with Es-2, in the assay with HeLa and in the assay on Hek293T was “inactive” each time. The Potency result in the assay with JEG-3 is “inactive”.
As for `CC(CCC1(O)OC2CC3C4CC=C5C[C@@H](O[C@@H]6O[C@H](CO)[C@@H](O[C@@H]7O[C@@H](C)[C@H](O)[C@@H](O)[C@H]7O)[C@H](O)[C@H]6O[C@@H]6O[C@@H](C)[C@H](O)[C@@H](O)[C@H]6O)CC[C@]5(C)C4CC[C@]3(C)[C@@]2(O)[C@@H]1C)CO[C@@H]1O[C@H](CO)[C@@H](O)[C@H](O)[C@H]1O` (stereo not given in full), the activity change, negative = cytotoxicity in the assay on C33A was -5.46% [at 11.6 µM]; with CASKI, 14.6% [at 11.6 µM]; in the assay with Es-2, 10.8% [at 11.6 µM]; with HeLa it was 4.9% [at 11.6 µM]; in the assay with Hek293T it was 7.85% [at 11.6 µM]; in the assay on JEG-3, 5.47% [at 11.6 µM]. In addition, in the assay on CAOV3, the Potency was 1000 nM (active).
`Fc1ccc(-c2cncc(CN3CCN(c4cccc5c4OCCO5)CC3)c2)cc1`: the Potency entry in the assay on C33A, with CAOV3, in the assay on CASKI, in the assay on Es-2, with HeLa and in the assay on Hek293T was “inactive” in each case. Also, in the assay on JEG-3, the Potency entry was “inactive”.
